In PubChem BioAssay:
Calls of active or inactive are those of the source.

Key:
Albumin (Bos taurus) = Albumin (Bos taurus) (UniProt P02769); test: compounds binding labelled BSA control protein – biochemical, small-molecule microarray, Alexa647 label, 635/667 nm fluorescence, artefact control for SMM control protein annotation, profiling panel (AID 1118); details: BSA-A647 binding, fluorescence 635 nm, higher = more signal;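 further: score merges 667 nm emission intensity and signal-to-noise per printed compound spot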
Albumin (Bos taurus), sequence (P02769 whole entry, looked up): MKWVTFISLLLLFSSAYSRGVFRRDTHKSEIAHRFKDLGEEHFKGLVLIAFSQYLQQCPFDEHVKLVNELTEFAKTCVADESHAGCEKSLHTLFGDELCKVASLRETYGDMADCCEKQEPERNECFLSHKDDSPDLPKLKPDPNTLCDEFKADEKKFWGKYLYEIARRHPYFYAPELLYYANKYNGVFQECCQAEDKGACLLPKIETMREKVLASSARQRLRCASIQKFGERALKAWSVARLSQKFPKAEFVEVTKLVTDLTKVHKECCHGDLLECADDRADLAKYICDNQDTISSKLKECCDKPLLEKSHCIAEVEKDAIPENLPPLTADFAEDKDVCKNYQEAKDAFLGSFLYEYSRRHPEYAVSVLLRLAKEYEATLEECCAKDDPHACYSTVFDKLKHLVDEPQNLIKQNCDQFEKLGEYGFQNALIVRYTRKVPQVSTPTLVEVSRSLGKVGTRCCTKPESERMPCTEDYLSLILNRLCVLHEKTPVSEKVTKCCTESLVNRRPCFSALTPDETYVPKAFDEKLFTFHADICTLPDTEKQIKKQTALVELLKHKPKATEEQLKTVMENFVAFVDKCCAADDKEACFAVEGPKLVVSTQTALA

[1] = probe aXIP binding to arrayed compounds – biochemical, NeuroSMM set, 635/667 nm fluorescence, primary screen (AID 1119); details: small-molecule microarray, higher = more signal, called active from +8 up or from −8 down;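 further: probe is the protein aXip251-270 applied at 1 µg/mL to compound-printed slides; binding of probe to printed compounds measured as 667 nm fluorescence plus signal to noise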
[2] = probe aNOTCH3 binding on compound microarray – biochemical, small-molecule microarray, 635/667 nm fluorescence, primary screen (AID 1120); details: higher = more signal;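 further: probe is a biotin-tagged antibody raised against NOTCH3 rather than NOTCH3 protein; score merges spot fluorescence near 667 nm with spot signal to noise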
[3] = probe aNOTCH2 binding on compound microarray – biochemical, small-molecule microarray, 635/667 nm fluorescence, primary screen (AID 1121); details: higher = more signal;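 further: score merges feature fluorescence read at 667 nm with its signal to noise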
[4] = molecular target: Carbonic anhydrase 2 (Homo sapiens) (UniProt P00918); test: compounds binding carbonic anhydrase 2 – biochemical, small-molecule microarray, Alexa647-labelled CAII, profiling panel (AID 1122); details: CAII-A647 binding fluorescence, higher = more signal
[5] = COS7 lysate on small-molecule microarray, probe aHis, 635 nm (AID 1123); details: COS7 cell lysate, fluorescence, higher = more signal;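 further: z-score combines 667nm fluorescence intensity with signal-to-noise per printed compound spot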
[6] = probe aLAP1 signal on lysate-treated microarray – cell lysate, small-molecule microarray, COS7 lysate, primary screen (AID 1124); details: probe aLAP1, fluorescence, higher = more signal;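 further: lysate comes from COS7 cells expressing LAP1 and is applied at 0.3 µg/mL; score merges spot fluorescence near 667 nm with signal-to-noise over triplicate slides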
Sam68 (KHDRBS1) = test: compounds binding KHDRBS1 protein – biochemical, small-molecule microarray, 635 nm fluorescence, primary screen (AID 1125); details: higher = more signal;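 further: score merges 667 nm channel intensity with signal to noise over triplicate slides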
[7] = test system: Chordin-like protein 2 (CHRDL2); test: compounds binding chordin-like 2 – biochemical, small-molecule microarray, 635 nm fluorescence, primary screen (AID 1126); details: fluorescence 635 nm, higher = more signal;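 further: printed compound slides probed with Chrdl2 protein at 4 µg/mL for 1 h at 4 C; score merges 667 nm emission intensity with signal to noise over three replicate slides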
[8] = molecular target: Concanavalin-A (Canavalia ensiformis) (UniProt P02866); test: compounds binding concanavalin A lectin – biochemical, small-molecule microarray, Alexa647 label, 635 nm, artefact control for SMM control protein annotation, primary screen (AID 1127); details: ConA-A647 binding fluorescence, higher = more signal;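 further: z combines 667 nm emission intensity with signal-to-noise across three replicate slides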
Concanavalin-A (Canavalia ensiformis), sequence (P02866 whole entry, looked up): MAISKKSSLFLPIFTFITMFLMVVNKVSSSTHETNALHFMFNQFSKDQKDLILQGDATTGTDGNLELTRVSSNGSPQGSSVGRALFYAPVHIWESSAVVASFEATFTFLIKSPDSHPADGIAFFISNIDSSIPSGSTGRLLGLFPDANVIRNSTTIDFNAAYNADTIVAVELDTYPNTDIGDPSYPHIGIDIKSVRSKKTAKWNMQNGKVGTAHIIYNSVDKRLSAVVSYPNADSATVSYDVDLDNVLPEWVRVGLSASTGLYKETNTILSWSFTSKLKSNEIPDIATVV

| Structure (SMILES) | composite z-score (Albumin (Bos taurus)) | composite Z-score [1] | composite z-score [2] | composite z-score [3] | composite z-score [4] | composite z-score [5] | composite z-score [6] | composite z-score (Sam68 (KHDRBS1)) | composite z-score [7] | composite z-score [8] |
| --- | --- | --- | --- | --- | --- | --- | --- | --- | --- | --- |
| O=C1C=CC(=O)[C@@H]2CC(COc3ccccc3)=C3[C@@H](CCc4ccccc4)OB(O)C[C@@H]3[C@H]12 | -0.182 | 0.155 (inactive) | -0.0647 | -0.219 | -0.0292 | 0.113 | -0.17 | 0.359 | 0.299 | 0.238 |
| C=CCNC(=O)[C@@H]1[C@H]2C(=O)O[C@H](c3ccccc3)[C@H](c3ccccc3)N2[C@H](c2ccccc2OCCO)[C@@]12C(=O)Nc1ccc(C#CC3=CCCCC3)cc12 | 0.482 | -0.224 (inactive) | 0.0105 | -0.0907 | 0.271 | 2.18 | 0.536 | 1.3 | 0.436 | 0.99 |
| Cc1cc(C)c(C(O)C2C=CC3C(=O)N(c4ccccc4)C(=O)C3N2Nc2ccc(C#N)cc2)c(C)c1 (stereo not given) | 1.07 | 0.902 (inactive) | 0.0649 | 0.115 | 0.743 | 3.02 | 0.629 | 1.35 | -0.183 | 1.19 |
| C=C[C@@H](COC(C)=O)N(Cc1ccc([N+](=O)[O-])cc1)S(=O)(=O)c1ccc(Br)cc1 | 0.812 | 0.181 (inactive) | -0.0647 | -0.0089 | 0.448 | 0.432 | 0.442 | 0.573 | 0.241 | 1.11 |
| COc1ccc(NN2C(C(O)c3ccc(OC)c(OCc4ccccc4)c3)C=CC3C(=O)N(C4CCCCC4)C(=O)C32)cc1 (stereo not given) | 0.976 | 0.745 (inactive) | 0.252 | -0.122 | 0.274 | 2.52 | 0.0516 | 1.24 | 0.275 | 1.11 |
| CCOC(=O)C1=CC[C@@H](c2ccccc2)N(S(=O)(=O)c2ccc(C)cc2)[C@H]1C(=O)OCC | 0.744 | 0.615 (inactive) | 0.421 | 0.144 | 0.413 | 1.22 | 0.748 | 1.12 | -0.361 | -0.515 |
| C=C(COC)/C(=C/C[C@H](OC(=O)c1ccncc1)c1cccc(OCCO)c1)c1cc(C(=O)OC)ccc1OC | 0.374 | 0.415 (inactive) | -0.0006 | -0.146 | 0.697 | 0.75 | 0.343 | 0.908 | -0.386 | -0.163 |
| COC(=O)[C@]1(Cc2ccccc2N=[N+]=[N-])N=C(c2ccc(OCCCO)cc2)O[C@@H]1c1ccccc1N=[N+]=[N-] | 0.308 | -0.47 (inactive) | -0.0976 | -0.148 | 0.595 | 0.794 | 0.405 | -0.255 | -0.153 | 0.725 |
| CC(C)OC(=O)CC(=O)CC(O)c1ccc(C#N)cc1 (stereo not given) | -0.181 | 0.0371 (inactive) | -0.0377 | 0.174 | 0.0258 | 0.657 | 0.649 | 0.438 | -1.19 | -0.6 |
| CCCC[C@H]1OB(O)C[C@H]2C1=C(C)C[C@H]1C(=O)N(Cc3ccccc3)C(=O)[C@H]12 | 0.067 | 0.252 (inactive) | -0.0613 | -0.126 | 0.38 | 0.257 | -0.361 | 0.663 | 0.472 | 0.546 |
| COc1ccc([Si](C)(C)[C@H]2[C@H](CCn3cc(CCO)nn3)O[C@@]3(C(=O)N(Cc4ccc(N5CCOC5=O)cc4)c4ccccc43)[C@@H]2C)cc1 | 0.535 | 0.533 (inactive) | -0.0126 | -0.112 | 0.458 | 1.94 | 0.622 | 1.23 | 0.21 | 0.702 |
| N#Cc1ccc(NN2C(C(O)C3CCCCC3)C=CC3C(=O)N(c4ccccc4)C(=O)C32)cc1 (stereo not given) | 0.919 | 0.417 (inactive) | 0.459 | 0.0636 | 0.184 | 2.62 | 0.236 | 1.29 | -0.915 | 1.21 |
| COC(=O)[C@@]1(Cc2ccc(OC)cc2)[C@H]2c3cc(C(=O)N4CCCC4)n(Cc4cc(F)cc5c4OCOC5)c3C[C@H]2CN1C(=O)c1ccccc1 | 0.161 | -0.0345 (inactive) | 0.58 | 0.38 | 0.916 | 2.39 | -0.429 | -0.0061 | -0.974 | 0.693 |
| COc1cc2c(cc1OC)CN(C(=O)[C@@H]1[C@H]3C(=O)O[C@H](c4ccccc4)[C@H](c4ccccc4)N3[C@H](c3ccccc3OCCO)[C@@]13C(=O)Nc1ccc(C#CCNC(N)=O)cc13)CC2 | 0.301 | 0.545 (inactive) | 0.37 | -0.0251 | 0.377 | 2.65 | 1.15 | 1.31 | 0.981 | 1.11 |
| O=C(CS)NCCCCCCNC(=O)[C@H]1C[C@H]2C(=O)NCC(=O)N2[C@H]1c1ccc(O)cc1 | -0.523 | 0.131 (inactive) | -0.25 | -0.14 | 0.696 | 0.677 | 0.621 | -0.272 | 0.129 | 0.336 |
| CCOC(=O)C1=CCC(C(C)(C)C)N(S(=O)(=O)c2ccc(C)cc2)C1 (stereo not given) | 0.815 | -0.427 (inactive) | 0.34 | -0.0196 | 0.623 | 2.45 | 0.368 | 1.32 | 0.825 | 1.1 |
